# Reference: PubChem BioAssay AID1578 (Sanford-Burnham Center for Chemical Genomics, 2009)
# Values joined by “and” are separate entries in the source; they are usually repeats but may differ in a detail not shown here. Identical values can stand only once. In all, about 290,000 compounds went through this assay and about 3,000 (1%) were called active. Cut-off read from the data, not from the text of the source: active = inhibition mostly above about 36% (no sharp cut-off); inactive = mostly below about 34%. The sample as a whole holds a higher share of actives than the screen did. Some structures have more than one record in an assay (separate samples or runs), and their calls can disagree.
# Test: NOD1 signaling inhibitors, primary screen, cell-based, luminescence, uHTS (AID 1578);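 note: HEK-293T reporter cells stimulated with the NOD1 agonist gamma-tri-DAP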
# Settings: NOD1-driven NF-kB luciferase reporter cells, at 4 µM, stronger effect = higher value
row,Structure (SMILES),inhibition
1,COc1cc(CNCCC2CCOC(C)(C)C2)ccc1O (configuration not stated),12.4% (inactive)
2,NC(=O)c1ccc(NC(=O)c2ccc(CN3CCOCC3)cc2)cc1,-20.3% (inactive)
3,CC1Cc2ccccc2N1C(=O)CN1CCC(n2nnc3cc(C(F)(F)F)ccc32)CC1 (configuration not stated),23.9% (inactive)
4,CN(C(=O)COc1ccc(Cl)cc1Cl)c1nnc(C23CC4CC(CC(C4)C2)C3)s1,-34.1% (inactive)
5,O=C(CNc1ccc2ccccc2c1)N/N=C/c1ccc([N+](=O)[O-])o1,-5% (inactive)
6,Cc1csc(N/N=C/c2ccccn2)n1,8.7% (inactive)
7,N/C(=N\OC(=O)c1ccc([N+](=O)[O-])cc1Cl)c1ccccn1,45.8% (inactive)
8,Cc1nnc2sc(-c3ccc(-c4ccc(Cl)c(C(F)(F)F)c4)o3)nn12,-9.3% (inactive)
9,Cn1c(/C=C/c2ccccc2)nc2ccccc2c1=O,-12.9% (inactive)
10,Cc1[nH]n(-c2ccc(Br)cc2)c(=O)c1/C=N/NC(=O)c1ccccc1,69% (inactive)
11,COc1ccc(N2CCN(C(=O)c3oc4ccccc4c3NC(=O)Cc3cccc(OC)c3)CC2)cc1,-28.1% (inactive)
12,Cc1ccc(N2CCN(C(=O)c3cccs3)CC2)cc1C,1.8% (inactive)
13,CC(=O)n1cc([C@@H]2C=C(C(=O)NCc3ccccc3)O[C@H](OCc3ccc(CO)cc3)C2)c2ccccc21,-7.1% (inactive)
14,Cc1cc(C(=O)CCl)c(C)n1-c1cccc([N+](=O)[O-])c1,77.4% (active)
15,CCOC(=O)C1=C(N)Oc2cc(O)ccc2C1c1ccc(C)cc1 (configuration not stated),-17.2% (inactive)
16,CC(C)(C)n1cc(S(=O)(=O)c2ccccc2)[nH]c1=O,-26.3% (inactive)
17,O=C(N/N=C/c1ccc([N+](=O)[O-])cc1)c1cc2ccccc2o1,2.4% (inactive)
18,Cc1oc(-c2ccc3c(c2)OCCO3)cc1C(=O)NCC(=O)O,-22.5% (inactive)
19,COc1ccc(CN(C)S(=O)(=O)c2nnc(NC(=O)c3cccc(F)c3)s2)cc1OC,4.4% (inactive)
20,O=C(O)c1cc(-c2ccco2)nc2ccc(Br)cc12,75.3% (active) and -18.2% (inactive)
21,Cc1c(C#N)c(NC(=O)C(C)C)n(Cc2ccccc2)c1C,-2.8% (inactive)
22,O=C1C2CC=CCC2C(=O)N1Cc1ccccc1Cl (configuration not stated),-2.8% (inactive)
23,Cn1c(=O)oc2cc(S(=O)(=O)NCCC(=O)N3CCN(c4ccccc4)CC3)ccc21,-5.7% (inactive)
24,Cc1nsc(Nc2ccc([N+](=O)[O-])cc2)c1C#N,60.4% (active)
25,COc1ccc(/C=C2\SC(=S)NC2=O)cc1OS(=O)(=O)c1ccc(NC(C)=O)cc1,2.1% (inactive)

row,Structure (SMILES),inhibition
1,Nc1nnnn1/N=C/C=C/c1ccccc1,10.1% (inactive)
2,O=c1oc2ccccc2cc1-c1ccccc1,-31.9% (inactive)
3,Cc1ccc2nc(Cl)c(/C=C/C(=O)c3ccco3)cc2c1,-0.1% (inactive)
4,COCCN1C(=O)c2ccccc2C(C(=O)N2CCN(c3ccccn3)CC2)C1c1ccc(F)cc1 (configuration not stated),13.2% (inactive)
5,CCOn1c(-n2nc(C)cc2C)nc2ccccc2c1=O,0.7% (inactive)
6,N=C(N)N=Nc1c(O)[nH]c2ccc(Br)cc12,-31.8% (inactive)
7,CCCCNC(=O)CCn1c(=O)c2ccccc2n(CC(=O)N2CC(C)CC(C)C2)c1=O (configuration not stated),21.3% (inactive)
8,COc1cc(CNc2cccc3[nH]c(C(F)(F)F)nc23)cc(OC)c1,33% (active)
9,O=C(/C(=N\Nc1ccc(Br)cc1)Sc1nnnn1-c1ccccc1)c1ccccc1,-15% (inactive)
10,CCN1CCS/C1=C/C=C/C1=[N+](CC)CCS1,14% (inactive)
11,CC(=O)c1c(C)[n+]([O-])c2ccc3c(non3O)c12,-20% (inactive)
12,CC1(C)CC(=O)/C(=C(\O)CCCN2C(=O)c3ccccc3C2=O)C(=NCCO)C1,-17.2% (inactive)
13,O=C(O)CSc1nnc(-c2ccc3c(c2)OCO3)o1,4.3% (inactive)
14,O=C(CN1CCCc2ccccc21)NC(=O)NCc1ccccc1,-4.3% (inactive)
15,CC(=O)Nc1ccc(OC(=O)c2cc3cc(Br)ccc3oc2=O)cc1,7.6% (inactive)
16,CCN(CC)S(=O)(=O)c1ccc(S(=O)(=O)N2CCN(C(=O)c3ccco3)CC2)cc1,-3.5% (inactive)
17,COc1cccc(OCc2cc(C(=O)NCc3ccccn3)no2)c1,-60.1% (inactive)
18,O=C(Nc1ccc(Br)cc1)c1cccc(S(=O)(=O)Nc2cnc3ccccc3c2)c1,48.2% (inactive)
19,Cc1ccc2ccc3ccc(C)nc3c2n1,44.3% (active)
20,Cc1ccc(C)c(OCC(=O)Nc2ccc(S(=O)(=O)Nc3ncccn3)cc2)c1,-12.1% (inactive)
21,O=C(CSc1nnc(CNC(=O)c2ccccc2)o1)NCCc1ccccc1,72% (active)
22,O=C(OCCN=C1NS(=O)(=O)c2ccccc21)c1ccccc1F,31.5% (inactive)
23,Cc1nc(-c2ccccc2)sc1C1(C)CC(c2c(Cl)cccc2Cl)=NO1 (configuration not stated),10.1% (inactive)
24,c1ccc(-c2nc3cnccn3c2Nc2ccc3c(c2)OCCO3)cc1,-26.2% (inactive)
25,COc1ccc(CCNC(=O)C(C)OC(=O)c2ccco2)cc1OC (configuration not stated),-19.4% (inactive)

row,Structure (SMILES),inhibition
1,O=C1/C(=C/c2cccc([N+](=O)[O-])c2)CSc2ccc(Cl)cc21,-12% (inactive)
2,COc1ccc(C(=O)/C=C/C(=O)N(CC(=O)NC2CCCCC2)Cc2cccs2)c(O)c1,36.2% (inactive)
3,O=c1[nH]c(CSc2ncnc3sc(-c4ccccc4)cc23)nc2ccccc12,6.6% (inactive)
4,Cc1ccc(CSC2=NCCN2S(=O)(=O)c2ccc(F)cc2)cc1,48.3% (active)
5,FC(F)(F)c1ccccc1NC(=S)NN1CCOCC1,-11.5% (inactive)
6,CCCOc1ccc(N2C(=O)CC(N(CCc3ccc(OC)c(OC)c3)C(=S)Nc3ccccc3)C2=O)cc1 (configuration not stated),-8.1% (inactive)
7,Cc1ccc(Cl)cc1NC(=O)C1CCCN(S(=O)(=O)c2c(C)noc2C)C1 (configuration not stated),-22.6% (inactive)
8,O=C(Nn1cc(C(=O)Nc2ccccc2F)c2ccccc2c1=O)c1cnccn1,47.1% (active)
9,O=C1Cc2ccccc2C(=O)N1c1ccc(F)cc1Cl,-16.4% (inactive)
10,O=C(NCCCN1CCOCC1)c1cccc(S(=O)(=O)Nc2cc(Cl)ccc2Cl)c1,-34.3% (inactive)
11,Cc1cc(C(=O)CN2C(=O)c3ccccc3S2(=O)=O)c(C)n1-c1ccccc1,94.4% (active)
12,Cc1ccc(NC(=O)C2CCC(CNC(=O)[C@@H]3Cc4ccccc4CN3)CC2)cc1 (some centres not stated),-2.3% (inactive)
13,O=C(Nc1ncc([N+](=O)[O-])s1)c1ccc2c(c1)OCO2,69% (active)
14,COc1ccc(/C=N/NC(=O)c2cc(C3CC3)[nH]n2)cc1OC,-1.2% (inactive)
15,CCOC(=O)N1CCc2c(sc(NC(=O)C3=COCCO3)c2C(N)=O)C1,-29.7% (inactive)
16,N#Cc1ccc(-c2nc3ccccc3nc2-c2ccccc2)cc1C#N,1.3% (inactive)
17,CC(C(=O)OCC(=O)c1cccc([N+](=O)[O-])c1)N1C(=O)C2C3CCC(C3)C2C1=O (configuration not stated),-8.4% (inactive)
18,Cc1ccc(S(=O)(=O)N2CCC(C(=O)NCCCN3CCCC3=O)CC2)cc1C,-29.3% (inactive)
19,COc1ccc(S(=O)(=O)N2CCCOC2CNC(=O)C(=O)NCCc2ccco2)cc1OC (configuration not stated),-2.3% (inactive)
20,O=C(C#Cc1ccccc1)c1ccc([N+](=O)[O-])cc1,38.4% (inactive)
21,c1cncc(-c2nnc3sc(C4CCCCC4)nn23)c1,-14.1% (inactive)
22,O=C(/C=C/c1ccc([N+](=O)[O-])cc1)Nc1cccnc1,-4.6% (inactive)
23,CCOc1ccccc1NC(=O)Nc1ccc2c(c1)OCO2,-52.1% (inactive)
24,Nc1nnnn1/N=C/C(Br)=C/c1ccccc1,95.9% (active)
25,COc1ccc(-c2cc(-c3ccccc3)c(C#N)c(S(C)(=O)=O)n2)cc1,19.6% (inactive)

row,Structure (SMILES),inhibition
1,CCN(CC1CCCN(CCc2cccc(F)c2)C1)C(=O)c1ccc(CSC)o1 (configuration not stated),-11% (inactive)
2,O=C(O)CCC(=O)N1N=C(c2ccco2)CC1c1cccs1 (configuration not stated),-15.2% (inactive)
3,O=C(NC(=S)Nc1ccccn1)c1ccccc1,-7.6% (inactive)
4,O=C(O)c1cccc(COc2ccc(CO)cc2Cl)c1,99.2% (active)
5,CCOC(=O)CNC(=O)c1cc(-c2ccc3c(c2)OCCO3)oc1C,-24% (inactive)
6,O=[N+]([O-])c1cc(S(=O)(=O)C(F)(F)F)ccc1Sc1nc2ccccc2[nH]1,46.1% (inactive)
7,CSc1cccc(NC(=O)C(=O)NCc2ccccc2)c1,-4.7% (inactive)
8,O=C(CSc1nc2scc(-c3ccccc3)c2c(=O)[nH]1)N1CCCCC1,-9.2% (inactive)
9,Cc1ccc2nc(N3CCN(S(=O)(=O)c4ccc(C)c(Cl)c4)CC3)c(C#N)cc2c1,-0.6% (inactive)
10,Cc1ccc(S(=O)(=O)Nc2ccccc2N2CCOCC2)cc1,-11.5% (inactive)
11,Cc1csc(=O)n1CC(=O)OCC(=O)Nc1cc(Cl)ccc1[N+](=O)[O-],-34.9% (inactive)
12,CCc1ccc(OCC(=O)N/N=C(\C)c2ccccc2OC(F)F)cc1,-2.9% (inactive)
13,CC(C)(CO)NS(=O)(=O)c1ccc2c(c1)oc(=O)c1cc(S(=O)(=O)NC(C)(C)CO)ccc12,-6.5% (inactive)
14,CC(=O)Nc1ccc(S(=O)(=O)Nc2ccc3c(c2)OCCO3)cc1,-25% (inactive)
15,COc1ccc(S(=O)(=O)N(C)c2ccc(C(=O)NC3CCCC3)cc2)cc1,-11.8% (inactive)
16,CCOc1ccccc1NC(=O)C(C)CC (configuration not stated),-23.5% (inactive)
17,Cc1ccc(-c2cc(C(F)(F)F)c(C#N)c(=O)[nH]2)cc1,1.8% (inactive)
18,Cc1cc(C)c2nc(NNC(=O)c3cc(-c4cccs4)nc4ccccc34)sc2c1,-29.4% (inactive)
19,Nc1cc(=O)[nH]c(SCc2ccccc2Cl)n1,-3.2% (inactive)
20,CCCCCCc1cc2cc(C(=O)Nc3ccc(OC)cc3)c(=O)oc2cc1O,-7.5% (inactive)
21,COC(=O)c1c(NC(=O)C(C)C)sc(C(=O)N2CCOCC2)c1C,5.6% (inactive)
22,O=C(Cc1n[nH]c(=O)[nH]c1=O)N/N=C/c1c(O)ccc2ccccc12,-32.5% (inactive)
